Screen size: about 39,000 compounds; about 1,500 (3.8%) were called active. Only a selection was taken, and actives are over-represented in it overall.

In the experiment the test system is HSkMC (human skeletal muscle cells). Kind of experiment: cytotoxicity call (relative viability < 0.9). Conditions: 10 µM.
Take `C[C@@H]1CCCCO[C@@H](CN(C)Cc2ccncc2)[C@H](C)CN([C@@H](C)CO)C(=O)c2cc(NS(C)(=O)=O)ccc2O1`: the cytotoxicity call is “inactive”. Then `C[C@@H]1CN([C@@H](C)CO)C(=O)c2cccc(NS(=O)(=O)c3cccs3)c2O[C@H]1CN(C)C(=O)Nc1cccc2ccccc12`, with “inactive”; and `C[C@@H]1CN([C@H](C)CO)C(=O)c2cccc(NC(=O)CCCCCC(=O)Nc3ccccc3N)c2O[C@H]1CN(C)Cc1ccccc1`, with “inactive”; and `C[C@@H]1CN([C@H](C)CO)C(=O)c2cccc(NS(C)(=O)=O)c2O[C@@H]1CN(C)Cc1ccc(C(=O)O)cc1`, with “inactive”. With `C[C@H]1CN([C@@H](C)CO)C(=O)Cc2cc(NC(=O)Nc3ccc(F)cc3)ccc2O[C@@H]1CN(C)Cc1ccc(C(F)(F)F)cc1` the entry was “inactive”; with `C[C@@H]1CCCCO[C@H](CN(C)Cc2ccc(C(=O)O)cc2)[C@H](C)CN([C@@H](C)CO)C(=O)c2cc(NC(=O)c3ccccc3)ccc2O1`, “inactive”; with `Cc1nn(C)cc1NC(=O)C[C@@H]1CC[C@H]2[C@H](COc3ccc(NC(=O)C4CCOCC4)cc3C(=O)N2C)O1`, “inactive”. `C[C@@H]1CCCCO[C@H](CN(C)CC2CCCCC2)[C@H](C)CN([C@@H](C)CO)C(=O)c2cc(NC(=O)Nc3ccc(C(F)(F)F)cc3)ccc2O1`: the cytotoxicity call was “active”. With `COCC(=O)Nc1ccc2c(c1)C(=O)N(C)C[C@@H](OC)[C@@H](C)CN(Cc1ccccc1OC)[C@@H](C)CO2`, the cytotoxicity call is “inactive”. On to `C[C@@H]1CN([C@@H](C)CO)C(=O)c2cc(NC(=O)Nc3cccc4ccccc34)ccc2O[C@@H]1CN(C)S(=O)(=O)c1ccc(Cl)cc1`, for which the cytotoxicity call was “inactive”. Then `CN1CCN(c2ccc(OC(F)(F)F)c(Nc3ncc4c(n3)-c3c(c(C(N)=O)nn3CCO)CC4)c2)CC1`, with “active”; and `C=CCC[C@H](Cc1ccc(F)cc1)C(=O)OC[C@@H]1CCCN1C(=O)[C@@H](CC=C)CC(=O)N(CCO)Cc1ccccc1`, with “active”.

`CN(C)CCCNC(=O)C[C@@H]1C=C[C@@H](NC(=O)Cc2cccnc2)[C@H](CO)O1`: the cytotoxicity call is “inactive”. In the case of `CC(=O)OC1C(=O)C2(C)C(O)CC3OCC3(OC(C)=O)C2C(OC(=O)c2ccccc2)C2(O)CC(OC(=O)C(O)C(NC(=O)c3ccccc3)c3ccccc3)C(C)=C1C2(C)C` (centres undefined), the cytotoxicity call was “inactive”. Consider `O=C(C1=C[C@@H](c2ccc3c(c2)OCO3)C[C@@H](OCCCCO)O1)N1CCN(Cc2ccc3c(c2)OCO3)CC1`, for which the cytotoxicity call was “inactive”. Regarding `O=C(NCCN1CCOCC1)c1cccs1`, the cytotoxicity call was “inactive”.

On to `COc1ccccc1S(=O)(=O)N(C)C[C@@H]1OCc2cn(nn2)CCCC(=O)N([C@@H](C)CO)C[C@@H]1C`, for which the cytotoxicity call was “inactive”. `O=c1[nH]c(=O)n([C@H]2C[C@H](O)[C@@H](CO)O2)cc1C(F)(F)F`: the cytotoxicity call was “inactive”. Take `C[C@H]1CN([C@@H](C)CO)C(=O)c2cc(NC(=O)Cc3cn(C)c4ccccc34)ccc2O[C@@H]1CN(C)Cc1ccc(Cl)c(Cl)c1`: the cytotoxicity call is “active”. In the case of `O=C1OC(c2cc(I)c(O)c(I)c2)(c2cc(I)c(O)c(I)c2)c2ccccc21`, the cytotoxicity call was “inactive”. For `COc1ccc2c3c([nH]c2c1)[C@@H](CO)N(CC1CCCC1)C[C@]13CCN(CC1)C(=O)Nc1cccc(c1)F`, the cytotoxicity call was “inactive”.

With `C[C@@H]1CN([C@H](C)CO)C(=O)c2c(c3ccccc3n2C)-c2ccccc2CO[C@H]1CN(C)Cc1ccc2c(c1)OCO2`, the cytotoxicity call was “inactive”. In the case of `C[C@@H]1CN([C@@H](C)CO)C(=O)c2cc(NC(=O)Cc3cn(C)c4ccccc34)ccc2O[C@H]1CN(C)C(=O)Nc1cccc2ccccc12`, the cytotoxicity call was “inactive”. Regarding `Cc1noc(C)c1NC(=O)N(C)C[C@@H]1Oc2c(NC(=O)c3ccc(-c4nccs4)cc3)cccc2C(=O)N([C@H](C)CO)C[C@@H]1C`, the cytotoxicity call is “inactive”. With `C[C@@H]1CN([C@@H](C)CO)C(=O)Cc2cc(NC(=O)Nc3ccc4c(c3)OCO4)ccc2O[C@@H]1CN(C)Cc1ccc(C(F)(F)F)cc1` the entry was “inactive”. Turning to `C[C@@H]1CN([C@@H](C)CO)C(=O)Cc2cc(NC(=O)CCCCCC(=O)Nc3ccccc3N)ccc2O[C@@H]1CN(C)CC1CCCCC1`, the cytotoxicity call is “inactive”. For the compound `C[C@H](CO)N1C[C@H](C)[C@H](CN(C)C(=O)c2cnccn2)Oc2cc(Br)ccc2S1(=O)=O`, the cytotoxicity call was “inactive”.

In the case of `C=CC[C@H](CC(=O)N(CCO)Cc1ccccc1)C(=O)N[C@H](COC(=O)[C@@H](CC=C)CC(=O)OC(C)(C)C)Cc1c[nH]c2ccccc12`, the cytotoxicity call is “inactive”.

For `COc1ccc(S(=O)(=O)Nc2ccc3c(c2)C(=O)N([C@H](C)CO)C[C@@H](C)[C@@H](CN(C)Cc2ccc(Oc4ccccc4)cc2)O3)cc1`, the cytotoxicity call was “inactive”. With `C[C@H](CO)N1C[C@H](C)[C@@H](CN(C)C(=O)Nc2cccc3ccccc23)Oc2ccc(NC(=O)Cc3cn(C)c4ccccc34)cc2C1=O` the entry was “inactive”; with `COc1ccc2cc(-c3cc(-c4cc(Cl)cc(Cl)c4)nn3[C@@H](C)c3ccc(C(=O)NCCC(=O)O)cc3)ccc2c1`, “active”.

`COc1ccc(NC(=O)N(C)C[C@H]2Oc3c(NC(=O)Nc4cccc5ccccc45)cccc3C(=O)N([C@@H](C)CO)C[C@@H]2C)cc1`: the cytotoxicity call was “active”.

`C[C@H](CO)N1C[C@H](C)[C@@H](CN(C)C(=O)Cc2ccncc2)Oc2cc(C#CC3CCCCC3)ccc2S1(=O)=O`: the cytotoxicity call is “inactive”. In the case of `O=C(C[C@H]1CC[C@@H]2[C@H](COC[C@H](O)CN2S(=O)(=O)c2cccc(F)c2)O1)NCCCN1CCOCC1`, the cytotoxicity call was “inactive”. With `CC(C)NC(=O)N[C@H]1C=C[C@H](CC(=O)NCCN2CCCC2)O[C@H]1CO`, the cytotoxicity call is “inactive”. Then `C[C@H](CO)N1C[C@H](C)[C@H](CN(C)C(=O)c2ccc3c(c2)OCO3)Oc2cc(-c3cncnc3)ccc2S1(=O)=O`, with “inactive”. For the compound `C[C@H](CO)N1C[C@H](C)[C@H](CN(C)Cc2ccc(C(F)(F)F)cc2)Oc2c(NC(=O)Nc3ccccc3)cccc2C1=O`, the cytotoxicity call was “inactive”. Then `C[C@@H]1CN([C@@H](C)CO)C(=O)c2ccccc2-c2ccccc2CO[C@H]1CN(C)S(=O)(=O)c1ccc(C(F)(F)F)cc1`, with “inactive”; and `N#Cc1ccc(Oc2ccccn2)cc1`, with “inactive”. For the compound `C[C@]12C[C@]3(O)O[C@@H](O1)[C@]1(COC(=O)c4ccccc4)[C@H]3C[C@@]12O[C@@H]1O[C@H](CO)[C@@H](O)[C@H](O)[C@H]1O`, the cytotoxicity call was “inactive”.

Take `C[C@@H]1CN([C@H](C)CO)C(=O)c2cc(NS(=O)(=O)c3ccc(Cl)cc3)ccc2O[C@@H]1CN(C)Cc1ccc(Cl)c(Cl)c1`: the cytotoxicity call was “active”. For `Cc1cc(C(=O)Nc2cccc3c2O[C@H](CN(C)C(=O)Nc2c(C)noc2C)[C@H](C)CN([C@@H](C)CO)C3=O)n(C)n1`, the cytotoxicity call was “inactive”. As for `COc1ccc(NC(=O)N(C)C[C@@H]2Oc3c(NC(=O)C4CC4)cccc3C(=O)N([C@@H](C)CO)C[C@@H]2C)cc1`, the cytotoxicity call was “inactive”.

For the compound `COc1ccc(S(=O)(=O)Nc2ccc3c(c2)C(=O)N([C@@H](C)CO)C[C@@H](C)[C@H](CN(C)Cc2ccc(C(F)(F)F)cc2)OCCCC[C@H](C)O3)cc1`, the cytotoxicity call was “active”.

The values above are taken from the antibiotic and cytotoxicity screens of Wong et al. (2023).
